The list is not random: actives were taken first. Their share in the collection is about 7.5%.
ELG1 genotox: inducers of genotoxicity in HEK293T ELG1-luciferase cells. AID 504466. Potency, µM (top dose mostly 46 µM), inactives show at the highest dose activity change, positive = activation, hits mostly activators. HEK293T ELG1-luciferase reporter, luminescence, 16 h. 330,000 compounds, 1.3% hits; also: % of control where 0% means no effect; nearly all actives have a fitted effect of over 60% in size
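Luminescence read-out: rising ELG1-luciferase signal, reflecting elevated ELG1 protein under genetic stress, flags genotoxic compounds. Cells were treated for 16 hr at 37 °C before ONE-Glo detection.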
FLuc modulator: inhibits or activates purified firefly luciferase, miR-21 counter-screen; P08659; purified FLuc, Km substrates, luminescence inhibition; Potency, µM (series often up to 57.5 µM), without a hit: top-dose activity change, negative = inhibition, actives largely listed as inhibitors; 360,000 compounds, 6.9% hits;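 also: plate controls were vehicle for no effect and reference inhibitor for full effect; nearly all actives have a fitted effect of over 55% in size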
Target sequence (P08659 whole entry, looked up): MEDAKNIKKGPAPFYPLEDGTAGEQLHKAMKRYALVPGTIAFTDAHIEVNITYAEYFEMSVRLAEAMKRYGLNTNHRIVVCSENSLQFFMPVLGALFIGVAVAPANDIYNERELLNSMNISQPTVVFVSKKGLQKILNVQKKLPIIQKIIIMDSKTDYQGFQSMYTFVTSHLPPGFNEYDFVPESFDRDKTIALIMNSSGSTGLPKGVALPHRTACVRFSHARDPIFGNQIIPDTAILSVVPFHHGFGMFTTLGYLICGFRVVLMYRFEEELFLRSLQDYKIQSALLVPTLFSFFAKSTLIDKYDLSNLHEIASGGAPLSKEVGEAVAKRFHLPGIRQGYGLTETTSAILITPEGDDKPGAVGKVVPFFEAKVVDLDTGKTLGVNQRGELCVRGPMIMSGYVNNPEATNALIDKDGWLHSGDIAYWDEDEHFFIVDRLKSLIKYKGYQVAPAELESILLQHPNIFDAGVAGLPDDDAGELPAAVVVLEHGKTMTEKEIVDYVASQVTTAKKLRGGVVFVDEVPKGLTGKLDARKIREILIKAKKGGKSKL
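Purified P. pyralis luciferase, 10 nM final, with Km-level 10 uM D-luciferin and 10 uM ATP in 50 mM Tris acetate pH 7.5, 10 mM Mg acetate, 0.01% Tween-20, 0.05% BSA; 6-point qHTS titration about 60 µM downward; luminescence read.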
NPC1 promoter act: NPC1 promoter activation. Huh7 NPC1 promoter luciferase reporter, 24 h. Potency, µM (top dose mostly 9.22 µM), without a hit: top-dose activation, actives largely listed as activators. 320,000 compounds, 2.4% hits; also: % of control where 0% means no effect; nearly all actives have a fitted effect of over 60% in size
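Compounds in DMSO were transferred onto Huh7 NPC1-luciferase reporter cells pre-incubated 2 h; after 24 h at 37 °C, Amplite reagent was dispensed and luminescence recorded 10 min later.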
KinaseGlo FLuc: counter-screen: inhibitors of Kinase-Glo firefly luciferase. Q27757. Kinase-Glo luciferase, ATP luminescence, 8 min. Potency, µM (doses to about 38.3 µM), without a hit: at the top dose activity change, negative = inhibition, usual class: inhibitors. 200,000 compounds, 0.28% hits. AID 1379; also: % is scaled to controls: 0 for no effect and ±100 for the full control effect; nearly all actives have a fitted effect of over 60% in size
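Inhibition of Kinase-Glo luciferase light generation was assessed at 10 uM ATP in pH 7.2 imidazole buffer, with luminescence measured after eight minutes at ambient temperature.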
SMN2 splice enh: enhancers of SMN2 splice variant expression; HEK293 SMN2-luciferase splicing reporter, luminescence, 30-36 h; Potency, µM (titrated, usually from 46.1 µM), for inactives: top-dose activity change, positive = activation, most hits filed as activators; 210,000 compounds, 2.8% hits; AID 1458; also: % of control where 0% means no effect; nearly all actives have a fitted effect of over 55% in size
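HEK293 cells carry an SMN2 minigene-luciferase reporter in which exon 7 inclusion puts luciferase in frame. Cells were seeded at 2000 cells/well, attached for 10-12 hours, then exposed to compounds for 30-36 hours at 37C before ONE-Glo luminescence.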
Rab9 promoter act: activates the Rab9 promoter; 320,000 compounds, 2.8% hits; Potency, µM (series often up to 9.22 µM), for inactives: at the highest dose activation, negative = inhibition, most hits filed as activators; Huh7 Rab9 promoter-luciferase reporter, luminescence, 24 h; also: % of control where 0% means no effect; nearly all actives have a fitted effect of over 60% in size
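Stable Rab9-luc Huh7, 1500 cells/well, 2 h settle; cmpd in DMSO, 24 h, 37 °C/5% CO2; luciferase reagent 10 min RT; luminescence.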
* = called active by the depositor; ? = inconclusive; / = no result shown; [ ] = another dose, or the depositor's remark. Calls follow the shape of the dose curve; as a rule, active = well fitted curve in the direction sought with a large enough effect; inconclusive = small, poorly fitted or top-dose-only effect, or another doubt; inactive = no such curve, though single readings can be large; an effect the other way counts as inactive or inconclusive. Potency is read from the fitted curve at half-maximal effect.

SMILES	ELG1 genotox	FLuc modulator	NPC1 promoter act	KinaseGlo FLuc	SMN2 splice enh	Rab9 promoter act
CC1=C(C(=O)Nc2cccnc2)C(c2ccccc2)n2nc(SCc3ccccc3)nc2N1 (stereo unspecified)	/	-7%	/	/	3%	/
CC(=O)N1CCc2cc(S(=O)(=O)NC(CC(C)C)C(=O)NCCc3cccc(C)c3)ccc21 (stereo unspecified)	/	1%	/	/	4%	/
Fc1ccc(-n2ncc3c(NC4CCCCCC4)ncnc32)cc1	/	4.8µM*	/	/	/	/
CCCc1nn2c(=O)cc(COC(=O)c3ccccc3NC(=O)COc3ccccc3F)nc2s1	/	-19%	/	/	/	/
CCCN(CCC)CCNC(=O)CN1C(=O)COc2ccc(S(=O)(=O)N3CCC(C)CC3)cc21	/	-2%	/	/	1%	/
CCOC(=O)c1sc(-c2ccc(OC)cc2)cc1NC(C)=O	4%	-15%	26%	-1%	16µM*	22%
O=C(OCC(=O)N1CCc2ccccc21)c1c2c(nc3ccccc13)CCCC2	-19%	6.7µM*	8%	/	/	21%
Cc1csc(NC(=O)c2cn3ccccc3n2)n1	0.73µM*	2.1µM*	?	10µM*	0.63µM*	?
Cc1cc(OCc2cc(C(=O)N(C)C3CCOCC3)no2)cc(C)c1Cl	18%	21µM*	3.5µM*	/	/	4µM*
O=c1cc(-c2ccc(F)cc2)nc(SCc2nc(-c3ccc(Cl)cc3)no2)[nH]1	/	-9%	/	/	/	/
CCN(CC)S(=O)(=O)c1ccc2c(c1)N(CC(=O)NCCCN1CCN(c3cc(C)ccc3C)CC1)C(=O)CO2	/	-1%	/	/	/	/
Cc1ccc(SCc2cc(=O)[nH]c(SCC(=O)Nc3cc(Cl)ccc3Cl)n2)cc1	-1%	27µM*	-2%	1%	-8%	-5%
CSCc1c(C(=O)Nc2ccc3c(c2)OCO3)oc2ccccc12	11%	19µM*	-26%	/	/	19%
CCN(C(=O)c1cccn(Cc2ccccc2C)c1=O)c1ccccc1	/	4%	/	/	/	/
CC(=O)Nc1ccc(SCC(=O)O)cc1	-1%	1%	-5%	2%	4%	3%
Cc1ccc(-c2nc3cc(C(C)C)ccc3o2)cc1NC(=O)c1cccs1	/	1.9µM*	/	/	-6%	/
Cc1cc(C)cc(NC(=O)N2CCN(C)c3ncccc32)c1	/	0%	/	/	-9%	/
CCOC(=O)C1CCCN(C(=O)CN2C(=O)c3ccccc3C2=O)C1 (stereo unspecified)	-6%	0%	-1%	-8%	18%	18%
O=C(O)C(=O)/C(=C\c1ccc([N+](=O)[O-])cc1)c1ccc2ccccc2n1	20%	?	9%	0%	13µM*	?
Cc1c(C(=O)NCc2ccc(Cl)cc2)sc2nc3n(c(=O)c12)CCC3	/	-11%	/	/	/	/
Cc1cc(C(=O)CN2C(=O)C(=O)N(Cc3ccccc3)C2=O)c(C)n1Cc1ccccc1	1%	/	/	/	/	/
O=C(Nc1ccc(OC(F)(F)F)cc1)c1cc2ccccn2n1	/	2.7µM*	/	/	/	/
O=C(Nc1ccccc1)Nc1ccc(Br)cc1F	14%	?	?	2%	13µM*	?
C/C(=N\Nc1ccc(F)cc1F)c1ccccc1O	?	19µM*	2%	1%	7%	12%
O=C1/C(=C/c2cccc([N+](=O)[O-])c2)CSc2ccc(Cl)cc21	7%	-13%	-1%	/	/	-3%
Nc1c(C(=O)Nc2cccc(F)c2)nnn1-c1ccc2c(c1)OCCO2	0.65µM*	0.6µM*	0.1µM*	/	/	0.32µM*
COc1cccc(Nc2cc(-c3ccccc3)nc(C)n2)c1	/	27µM*	/	/	/	/
Cc1ccc2cccc(OCC(=O)Nc3cccc(S(=O)(=O)N4CCCC4)c3)c2n1	-12%	0%	-2%	/	/	-3%
COc1ccc(-c2cc3ccc(O)c(CN4CCCC4)c3oc2=O)cc1OC	/	15µM*	/	/	/	/
Nc1nc(N)nc(COc2ccccc2)n1	?	?	?	?	11µM*	4.5µM*
